“And” between values parts separate entries of the source, which are not always exact repeats. Equal values may be shown once. Unmarked numbers belong to inactive results. No rule for the calls is given here.
Tested on: Botulinum neurotoxin type F light chain protease (Clostridium botulinum)
Assay: Botulinum neurotoxin type F light chain protease inhibition, multiplex microsphere flow cytometry, validation set (AID 588459)
Details: multiplex microsphere protease substrate cleavage assay, at 10 µM, active compounds read high

Compared with `N/C(Cc1ccc(Cl)cc1Cl)=N\OC(=O)c1ccc(Br)o1`, `N/C(=N\OC(=O)CCCOc1ccc(Cl)cc1Cl)c1ccccn1` is higher in inhibition: -0.8% for the first, 4% for the second.

Compared with `CC(C)OC(=O)CC1C(=O)NCCN1C(=S)NC(=O)c1ccccc1Cl` (stereo not given), `CC(C)OC(=O)CC1C(=O)NCCN1C(=S)NC(=O)c1cccs1` (stereo not given) is higher in inhibition: -1.8% for the first, 0.8% for the second.

Compared with `Nc1nc(Cl)nc2c1ncn2[C@H]1C[C@H](O)[C@@H](CO)O1`, `Nc1cccc2c1nnn2C1OC(CO)C(O)C(O)C1O` (stereo not given) is higher in inhibition: -8.7% for the first, 0.7% for the second.

Compared with `COc1ccc(/C=C2\CC/C(=C\c3ccc(OC)c(OC)c3)C2=O)cc1OC`, `COc1ccc(CCNc2ncnc3c2[nH]c2cc(OC)c(OC)cc23)cc1OC` is lower in inhibition: 1.7% for the first, -0.5% for the second.

First: COc1ccc(CNCCC2(C(C)C)CCOC(C)(C)C2)cc1 (stereo not given)
Second: COc1ccc(CCNC(=O)c2c(O)c3c([nH]c2=O)CCCC3)cc1
The inhibition of the first is lower: 1.9% for the first, 2.6% for the second.

Compared with `CCCn1c(=O)c2[nH]c(C3CCCC3)nc2n(CCC)c1=O`, `Cc1cccc2c(=O)n3c(nc12)CCCCC3` is lower in inhibition: 4.7% for the first, 0.4% for the second.

Going from `Cn1c(=O)c(C(=O)NCCO)c(O)c2ccccc21` to `O=C(O)CCn1c(=S)n(CCC(=O)O)c2ccccc21`, the inhibition rises from 0.4% to 2.7%.

Compared with `O=c1c(-c2ccccc2)c(O)c2cccc3c2n1CCC3`, `CC(C)CN(C)Cc1c(C(=O)N2CCc3ccccc3C2)nc2ccc(Cl)cn12` is lower in inhibition: 3.3% for the first, 2.4% for the second.

`COc1cccc(CC(=O)NCC2COc3ccccc3O2)c1OC` (stereo not given) and `COc1cc(C(=O)Nc2ccc(N(C)C)cc2)c([N+](=O)[O-])cc1OC` are the same in inhibition: -2.4% for the first, -2.4% for the second.

Compared with `CCN(CC)Cc1c[nH]c2c(C(=O)OC)cccc12`, `CC[N+](C)(C)Cc1ccccc1Br` is higher in inhibition: -0.7% for the first, 2.1% for the second.

First: CSCCC(NC(C)=O)C(=O)Oc1ccc2c3c(c(=O)oc2c1)CCCC3 (stereo not given)
Second: COC(=O)[C@H]1[C@H]2C[C@@H]3c4[nH]c5cc(OC)ccc5c4CCN3C[C@H]2C[C@@H](OC(=O)c2ccc(N)cc2)[C@@H]1OC
The inhibition of the first is higher: -3.3% for the first, -4.7% for the second.

First: Cn1c(=O)[nH]c2nnc(-c3ccc(Cl)c(Cl)c3)nc2c1=O
Second: COc1ccc2nc(Nc3nc(CSc4ccc(C)cc4)cc(=O)[nH]3)nc(C)c2c1
The inhibition of the first is lower: -0.1% for the first, 0.6% for the second.

Compared with `Cc1ccccc1-c1nn(-c2ccc(F)cc2F)cc1CNCCN(C)C`, `Cn1cc(CN2CCC(C(=O)N3CCCCC3)CC2)c(-c2ccccc2F)n1` is higher in inhibition: -1.9% for the first, 4% for the second.

First: O=C(N/C(=C/C=C\c1ccccc1)C(=O)N1CCOCC1)c1ccc(Br)cc1
Second: CCNC(=O)C(Cc1ccccc1)NC(=O)OCc1ccccc1 (stereo not given)
The inhibition of the first is higher: 3.8% for the first, 0.3% for the second.

Going from `Cc1ccc(S(=O)(=O)NC(=O)Nc2cc(C)ccc2F)cc1` to `Cc1c(NC(=O)c2cccs2)cccc1[N+](=O)[O-]`, the inhibition rises from 3% to 4.2%.

Compared with `CCCCOc1ccc(OCCCN2CCOCC2)cc1`, `O=C(O)CCCCCNC(=O)Nc1ccc2c(c1)OCCO2` is higher in inhibition: -1.1% for the first, 1.3% for the second.

Compared with `CCCC(=O)Nc1ccc(OCC(O)CNC(C)C)c(C(C)=O)c1` (stereo not given), `COc1ccc(C(=O)NCCC2=CCCCC2)cc1[N+](=O)[O-]` is lower in inhibition: 2% for the first, -5.9% for the second.

First: NS(=O)(=O)c1cc2c(cc1Cl)NC(CSCc1ccccc1)=NS2(=O)=O
Second: CC(C)CC(=O)N(Cc1ccc(F)cc1)C1CCS(=O)(=O)C1 (stereo not given)
The inhibition of the first is lower: -4.8% for the first, 8.9% for the second.

Compared with `COc1ccc(C2OC[C@H]3O[C@H](O)[C@H](NC(C)=O)[C@@H](O)[C@@H]3O2)cc1` (stereo not given in full), `COC(=O)C1=C(C)N(Cc2ccco2)C(=O)/C1=C\c1ccc([N+](=O)[O-])cc1` is higher in inhibition: -3.6% for the first, 1% for the second.

`CCCCOc1cc(C(=O)NCCN(CC)CC)c2ccccc2n1` was tested, and the inhibition was 8.5% and -0.1%.
For `CCN(CC)CC(=O)Nc1c(C)cccc1C`, the inhibition was 2.8% and -0.5%.

Molecular target: Botulinum neurotoxin type A (Clostridium botulinum) (UniProt P0DPI0)
Sequence (P0DPI0 whole entry, looked up): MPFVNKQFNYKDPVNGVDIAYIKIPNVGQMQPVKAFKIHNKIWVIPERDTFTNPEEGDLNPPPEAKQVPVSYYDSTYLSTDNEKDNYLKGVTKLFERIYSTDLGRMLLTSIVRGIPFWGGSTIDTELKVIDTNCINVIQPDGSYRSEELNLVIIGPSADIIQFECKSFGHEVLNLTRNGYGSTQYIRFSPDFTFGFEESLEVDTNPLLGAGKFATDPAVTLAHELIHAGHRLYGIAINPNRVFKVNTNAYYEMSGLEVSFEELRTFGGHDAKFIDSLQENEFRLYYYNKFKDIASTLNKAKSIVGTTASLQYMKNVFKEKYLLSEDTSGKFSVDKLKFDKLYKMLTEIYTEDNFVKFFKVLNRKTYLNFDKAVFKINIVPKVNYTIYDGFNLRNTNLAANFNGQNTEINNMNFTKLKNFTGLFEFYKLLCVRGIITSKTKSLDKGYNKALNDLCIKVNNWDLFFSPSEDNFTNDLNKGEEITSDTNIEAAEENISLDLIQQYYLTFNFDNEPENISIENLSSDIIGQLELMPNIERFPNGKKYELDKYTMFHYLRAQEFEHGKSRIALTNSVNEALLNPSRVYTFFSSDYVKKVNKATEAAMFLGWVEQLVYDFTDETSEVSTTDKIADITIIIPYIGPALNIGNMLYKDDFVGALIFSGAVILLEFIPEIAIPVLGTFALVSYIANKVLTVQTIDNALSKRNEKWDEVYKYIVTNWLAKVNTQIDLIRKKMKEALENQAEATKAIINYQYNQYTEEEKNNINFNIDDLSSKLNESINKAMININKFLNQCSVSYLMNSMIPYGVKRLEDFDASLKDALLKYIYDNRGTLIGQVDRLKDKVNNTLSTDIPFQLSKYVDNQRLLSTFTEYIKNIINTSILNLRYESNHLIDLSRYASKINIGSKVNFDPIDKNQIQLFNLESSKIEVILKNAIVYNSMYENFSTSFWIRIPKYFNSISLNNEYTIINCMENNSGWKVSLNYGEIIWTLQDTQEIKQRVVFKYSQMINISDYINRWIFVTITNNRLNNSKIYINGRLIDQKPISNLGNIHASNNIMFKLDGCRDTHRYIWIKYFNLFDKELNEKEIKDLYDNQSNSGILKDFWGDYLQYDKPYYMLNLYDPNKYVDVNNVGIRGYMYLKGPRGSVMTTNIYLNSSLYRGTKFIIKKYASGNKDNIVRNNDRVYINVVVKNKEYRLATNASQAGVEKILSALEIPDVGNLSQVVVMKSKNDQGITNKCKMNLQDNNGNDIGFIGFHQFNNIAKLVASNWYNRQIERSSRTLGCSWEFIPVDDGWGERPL
Assay: BoNT/A light chain protease inhibitors, biochemical, multiplex microsphere flow cytometry, validation set (AID 588460)
Details: at 10 µM, active compounds read high

First: N/C(Cc1ccc(Cl)cc1Cl)=N\OC(=O)c1ccc(Br)o1
Second: N/C(=N\OC(=O)CCCOc1ccc(Cl)cc1Cl)c1ccccn1
The inhibition of the first is lower: -2.5% for the first, -0.3% for the second.

Compared with `CC(C)OC(=O)CC1C(=O)NCCN1C(=S)NC(=O)c1ccccc1Cl` (stereo not given), `CC(C)OC(=O)CC1C(=O)NCCN1C(=S)NC(=O)c1cccs1` (stereo not given) is lower in inhibition: -0.4% for the first, -1.7% for the second.

Compared with `Nc1nc(Cl)nc2c1ncn2[C@H]1C[C@H](O)[C@@H](CO)O1`, `Nc1cccc2c1nnn2C1OC(CO)C(O)C(O)C1O` (stereo not given) is higher in inhibition: -2.6% for the first, 0.1% for the second.

First: COc1ccc(/C=C2\CC/C(=C\c3ccc(OC)c(OC)c3)C2=O)cc1OC
Second: COc1ccc(CCNc2ncnc3c2[nH]c2cc(OC)c(OC)cc23)cc1OC
The inhibition of the first is higher: 0.1% for the first, -0.5% for the second.

Going from `COc1ccc(CNCCC2(C(C)C)CCOC(C)(C)C2)cc1` (stereo not given) to `COc1ccc(CCNC(=O)c2c(O)c3c([nH]c2=O)CCCC3)cc1`, the inhibition falls from 0.8% to 0.3%.

Compared with `CCCn1c(=O)c2[nH]c(C3CCCC3)nc2n(CCC)c1=O`, `Cc1cccc2c(=O)n3c(nc12)CCCCC3` is lower in inhibition: 0.8% for the first, -1.4% for the second.

Compared with `Cn1c(=O)c(C(=O)NCCO)c(O)c2ccccc21`, `O=C(O)CCn1c(=S)n(CCC(=O)O)c2ccccc21` is higher in inhibition: -0.1% for the first, 0.3% for the second.

Compared with `O=c1c(-c2ccccc2)c(O)c2cccc3c2n1CCC3`, `CC(C)CN(C)Cc1c(C(=O)N2CCc3ccccc3C2)nc2ccc(Cl)cn12` is lower in inhibition: 0.8% for the first, 0.6% for the second.

First: COc1cccc(CC(=O)NCC2COc3ccccc3O2)c1OC (stereo not given)
Second: COc1cc(C(=O)Nc2ccc(N(C)C)cc2)c([N+](=O)[O-])cc1OC
The inhibition of the first is higher: 0.4% for the first, -0.2% for the second.

Compared with `CCN(CC)Cc1c[nH]c2c(C(=O)OC)cccc12`, `CC[N+](C)(C)Cc1ccccc1Br` is lower in inhibition: 0.3% for the first, -0.1% for the second.

First: CSCCC(NC(C)=O)C(=O)Oc1ccc2c3c(c(=O)oc2c1)CCCC3 (stereo not given)
Second: COC(=O)[C@H]1[C@H]2C[C@@H]3c4[nH]c5cc(OC)ccc5c4CCN3C[C@H]2C[C@@H](OC(=O)c2ccc(N)cc2)[C@@H]1OC
The inhibition of the first is higher: -1.8% for the first, -2.3% for the second.

Compared with `Cn1c(=O)[nH]c2nnc(-c3ccc(Cl)c(Cl)c3)nc2c1=O`, `COc1ccc2nc(Nc3nc(CSc4ccc(C)cc4)cc(=O)[nH]3)nc(C)c2c1` is lower in inhibition: 0.4% for the first, -0.3% for the second.

First: Cc1ccccc1-c1nn(-c2ccc(F)cc2F)cc1CNCCN(C)C
Second: Cn1cc(CN2CCC(C(=O)N3CCCCC3)CC2)c(-c2ccccc2F)n1
The inhibition of the first is lower: -0.5% for the first, 0.2% for the second.

Compared with `O=C(N/C(=C/C=C\c1ccccc1)C(=O)N1CCOCC1)c1ccc(Br)cc1`, `CCNC(=O)C(Cc1ccccc1)NC(=O)OCc1ccccc1` (stereo not given) is lower in inhibition: 0.6% for the first, -1.4% for the second.

First: Cc1ccc(S(=O)(=O)NC(=O)Nc2cc(C)ccc2F)cc1
Second: Cc1c(NC(=O)c2cccs2)cccc1[N+](=O)[O-]
The inhibition of the first is lower: -0.1% for the first, 1.3% for the second.

Going from `CCCCOc1ccc(OCCCN2CCOCC2)cc1` to `O=C(O)CCCCCNC(=O)Nc1ccc2c(c1)OCCO2`, the inhibition falls from 0.4% to -1.4%.

Compared with `CCCC(=O)Nc1ccc(OCC(O)CNC(C)C)c(C(C)=O)c1` (stereo not given), `COc1ccc(C(=O)NCCC2=CCCCC2)cc1[N+](=O)[O-]` is lower in inhibition: 1.1% for the first, -1.5% for the second.

Compared with `NS(=O)(=O)c1cc2c(cc1Cl)NC(CSCc1ccccc1)=NS2(=O)=O`, `CC(C)CC(=O)N(Cc1ccc(F)cc1)C1CCS(=O)(=O)C1` (stereo not given) is higher in inhibition: 0% for the first, 3.7% for the second.

First: COc1ccc(C2OC[C@H]3O[C@H](O)[C@H](NC(C)=O)[C@@H](O)[C@@H]3O2)cc1 (stereo not given in full)
Second: COC(=O)C1=C(C)N(Cc2ccco2)C(=O)/C1=C\c1ccc([N+](=O)[O-])cc1
The inhibition of the first is lower: -1.7% for the first, -0.6% for the second.

In the case of `CCCCOc1cc(C(=O)NCCN(CC)CC)c2ccccc2n1`, the inhibition was 1.5% and -0.6%.
In the case of `CCN(CC)CC(=O)Nc1c(C)cccc1C`, the inhibition was 0.5% and -2.3%.
